a7 integrin act: qHTS for Activators of Integrin-Mediated Alleviation for Muscular Dystrophy | alpha7betagal myoblasts, beta-gal FDG fluorescence, 48 h | Potency, µM (highest dose often 38.3 µM), for the others: at the top dose activation, most hits filed as activators | 350,000 compounds, 0.064% hits | AID 624291, 2012; active = well fitted activation curve with a large enough effect; inconclusive = small, poorly fitted or top-dose-only effect; inactive = no such curve, though single readings can be large or run the other way;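 also: potency is read from the fitted curve at half-maximal effect; 100% = response of the positive control SU9516; nearly all actives have a fitted effect of over 60% in size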
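Alpha7betagal+/- myoblasts (passage 13) were plated 16-24 hr, then exposed to compounds (1:260 dilution of DMSO stock) for 48 hours at 37C. After MPER lysis, β-galactosidase reporter activity was read as FDG fluorescence (ex 480/em 540) after 30 minutes.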
D3 antag: qHTS of D3 Dopamine Receptor Antagonist: qHTS | D(3) dopamine receptor (Homo sapiens), P35462 | D3R cells, DiscoveRx beta-arrestin luminescence, antagonist mode; active compounds read low | max response, negative = inhibition, % | 360,000 compounds, 2.5% hits | AID 652054, 2013; in the data active = max response below about -50%; inconclusive = no clear call, values can overlap the other calls; also: % is scaled to controls: 0 for no effect and ±100 for the full control effect
Target sequence (P35462 whole entry, looked up): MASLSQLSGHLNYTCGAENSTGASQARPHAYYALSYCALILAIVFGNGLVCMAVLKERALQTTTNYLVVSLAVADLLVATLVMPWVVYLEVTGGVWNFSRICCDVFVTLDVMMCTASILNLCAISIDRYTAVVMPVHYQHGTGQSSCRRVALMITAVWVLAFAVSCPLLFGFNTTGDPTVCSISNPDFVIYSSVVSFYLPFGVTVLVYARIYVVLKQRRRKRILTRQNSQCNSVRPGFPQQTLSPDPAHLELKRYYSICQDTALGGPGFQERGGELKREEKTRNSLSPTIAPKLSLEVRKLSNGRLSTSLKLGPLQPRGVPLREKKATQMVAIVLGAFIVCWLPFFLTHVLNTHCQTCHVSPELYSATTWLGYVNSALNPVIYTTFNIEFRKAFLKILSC
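Cells expressing the human receptor were seeded at 1500 cells/well, incubated overnight at 37 degrees C in 5% CO2, then exposed to library compounds with dopamine controls for 90 minutes at 37 degrees C before luminescent detection.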
D3 ag: qHTS of D3 Dopamine Receptor Agonist: qHTS; D(3) dopamine receptor (Homo sapiens), P35462; D3R DiscoveRx beta-arrestin cells, luminescence, 90 min; max activation, %; 410,000 compounds, 0.58% hits; in the data active = max activation above about 30%; also: 0% is about no effect
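Agonist-mode cell screen: cells plated at 1500/well and incubated overnight at 37 °C, then exposed to library compounds for 90 min at 37 °C. Detection reagent was added for 30–60 min at room temperature, and luminescence was read.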
* hit, by the source's call; ? = inconclusive; . = no result shown. Only some compounds are listed: those with a hit (about 2.9% of all), similar ones and a draw of the others.

SMILES	a7 integrin act	D3 antag	D3 ag
CC(=NCCN1CCCCC1)c1c(O)[nH]c(=O)[nH]c1=O	20%	-53*	-2
COc1cc2c(cc1OC)-c1c(OC)c(OC)cc3c1[C@H](C2)N(C)CC3	11%	-59*	-41
COc1ccccc1NP1(=O)OCC(C)([N+](=O)[O-])CO1 (stereo not drawn)	-11%	8	5
COc1cc2[nH]c(C(=O)N3CCC4(CC3)OCCO4)cc2c(OC)c1OC	20%	-84*	-7
CC(=O)OCC(=O)[C@H]1CC[C@H]2[C@@H]3CC[C@H]4C[C@H](O)CC[C@]4(C)[C@H]3C(=O)C[C@]12C	.	-85*	-31
CCN1CCN(CC(c2ccccc2)c2ccccc2)CC1	-14%	-28	-10
Cn1c(=O)c2c(nc(N/N=C/c3c(O)n(C4CCCCC4)c(=S)[nH]c3=O)n2C)n(C)c1=O	3%	?	-3
COc1ccccc1Sc1ccccc1CC(C)N (stereo not drawn)	-61%	8	-2
CC[C@H](C)/C=C(C)/C=C/C1=CC2=C(Cl)C(=O)[C@@](C)(OC(C)=O)C(=O)C2=CO1	-3%	10	2
O=C1Nc2ccc(Br)cc2C(c2ccccc2)=NC1O (stereo not drawn)	-6%	-5	3
O=P(OCC(F)(F)C(F)F)(N1CCCCC1)N1CCCCC1	-2%	-4	2
O=C(NC(O)C(Cl)(Cl)Cl)NC(O)C(Cl)(Cl)Cl (stereo not drawn)	.	.	77*
Cc1ccc(N2C(=O)NC(=O)/C(=C\C=C\c3ccco3)C2=O)cc1	-39%	-16	-4
Cc1c(N=Nc2c(O)n(-c3ccc(Br)cc3)c(=O)[nH]c2=O)c(=O)n(-c2ccccc2)n1C	-18%	-14	-18
CCOC(C(=O)OCC(O)CN(CC)CC)(c1ccccc1)c1ccccc1 (stereo not drawn)	-17%	-60*	-5
CCOC(C(=O)OCCC[N+](C)(CC)CC)(c1ccccc1)c1ccccc1	12%	-24	-25
CN1CCC2(CC1)c1ccccc1-c1ccccc12	-48%	-10	-3
O=[N+]([O-])c1ccc(N(CCO)CCO)c2c1no[n+]2[O-]	-63%	-99*	-23
C#CCOC(C(=O)OCCN(C)C)(c1ccccc1)c1ccccc1	.	.	-17
CN1C(=O)CCC2(C)C1=CCC1C2CCC2(C)C1CCC2(C)O (stereo not drawn)	8%	1	-3
COC(=O)C1=C(c2cc3ccccc3s2)C[C@@H]2CC[C@H]1N2C(=O)NCc1ccc(F)cc1	3%	-56*	-36
COc1ccc(C(=O)CN2CCCCC2)cc1	13µM*	-15	2
COc1ccc(-n2c(O)c(C(C)=NCc3ccc4c(c3)OCO4)c(=O)[nH]c2=O)cc1	-7%	4	1
CSc1nnc([C@@H](N)Cc2c[nH]c3ccccc23)o1	15%	7	0
O=c1[nH]c(=O)n(CCc2ccccc2)c(O)c1C=NCc1ccc2c(c1)OCO2	?	-4	2
SMILES	a7 integrin act	D3 antag	D3 ag
O=C(Nc1ccc(Cl)c(C(F)(F)F)c1)NC1CC2CCCC(C1)N2Cc1ccccc1 (stereo not drawn)	-66%	-84*	-19
CC(=O)O[C@H]1C(=O)[C@@]2(C)C([C@H](OC(=O)c3ccccc3)[C@]3(O)C[C@H](OC(=O)[C@H](O)[C@@H](NC(=O)Cc4ccccc4)c4ccccc4)C(C)=C1C3(C)C)[C@]1(OC(C)=O)CO[C@@H]1C[C@@H]2O (stereo partly drawn)	-55%	-50*	-9
Cc1ccc(C(O)(C(=O)OC(C)C)C(O)c2ccc(F)cc2)cc1 (stereo not drawn)	.	-4	-2
CCN(CCO)CCn1c(Cc2ccccc2)nc2c1c(=O)n(C)c(=O)n2C	.	.	2
COCCn1c(O)c(/C=N/NC(=O)CSC(=S)N2CCCC2)c(=O)[nH]c1=S	20%	-5	3
CC[C@@H](CO)NC(=O)[C@@H]1C=C2c3cccc4[nH]cc(c34)C[C@H]2N(C)C1	.	-17	33*
CC(=O)O[C@@]12CO[C@@H]1C[C@H](O)[C@@]1(C)C(=O)[C@H](O)C3=C(C)[C@@H](OC(=O)[C@H](O)[C@@H](NC(=O)c4ccccc4)c4ccccc4)C[C@@](O)([C@@H](OC(=O)c4ccccc4)C12)C3(C)C (stereo partly drawn)	-46%	11	2
CC(C)CCNC(=O)CN1C(=O)CN=C(c2ccccc2)c2ccccc21	9%	-13	0
